“And” between values parts separate entries of the source, which are not always exact repeats. Equal entries are not always repeated. About 2,000 (36%) of roughly 5,500 compounds were called active. Not shown: some 18% with an inconclusive outcome. Rule as the data show it: active = normalized growth mostly below about 0.91 (no sharp cut-off); inconclusive = no clear call, values can overlap the other calls; inactive = mostly above about 0.92. The list shows a part of the results.
Assay: chemical genetic growth profiling, strain panel (AID 1159580);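 also: tested at 20 µM; growth read once vehicle control cultures reached saturation at 30 °C; 1 = growth at the plate median or of vehicle wells; lower values mean less growth of the strain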
Details: S. cerevisiae deletion strains, growth OD

Measured: normalized growth

Oc1ccc2c(c1)OCC1(O)Cc3cc(O)c(O)cc3C21 (stereo unspecified)
inactive: locus YAL021C, strain ccr4, hits give low values 1.03 | locus YAL026C, strain drs2, hits give low values 1.03 | locus YAL030W, strain snc1, hits give low values 1.02 | locus YBL061C, strain skt5, hits give low values 1.03 | locus YBR009C, strain hhf1, hits give low values 1.01 | locus YBR021W, strain FUR4, hits give low values 1.04 | locus YBR023C, strain chs3, hits give low values 1.03 | locus YBR171W, strain sec66, hits give low values 1.04 | locus YBR229C, strain ROT2, hits give low values 1.01 | locus YBR231C, strain swc5, hits give low values 1.01 | locus YBR279W, strain paf1, hits give low values 1.02 | locus YCL011C, strain gbp2, hits give low values 1.03 | locus YCL016C, strain dcc1, hits give low values 1.03 | locus YCL029C, strain bik1, hits give low values 1.01 | locus YCL061C, strain MRC1, hits give low values 1.02 | locus YCL069W, strain vba3, hits give low values 1.03 | locus YCR088W, strain abp1, hits give low values 1.02 | locus YDL005C, strain med2, hits give low values 1.03 | locus YDL035C, strain GPR1, hits give low values 1.03 | locus YDL040C, strain nat1, hits give low values 1.02 | locus YDL074C, strain BRE1, hits give low values 0.936 | locus YDL101C, strain DUN1, hits give low values 0.958 | locus YDL185W, strain tfp1, hits give low values 0.964 | locus YDL192W, strain arf1, hits give low values 1.01 | locus YDR001C, strain nth1, hits give low values 1.03 | locus YDR069C, strain doa4, hits give low values 1.01 | locus YDR101C, strain arx1, hits give low values 1.07 | locus YDR137W, strain rgp1, hits give low values 1.15 | locus YDR150W, strain NUM1, hits give low values 1 | locus YDR159W, strain sac3, hits give low values 1.05 | locus YDR162C, strain NBP2, hits give low values 0.976 | locus YDR195W, strain ref2 1.02 | locus YDR297W, strain sur2, hits give low values 1.02 | locus YDR318W, strain mcm21, hits give low values 0.98 | locus YDR334W, strain swr1, hits give low values 1.03 | locus YDR335W, strain msn5, hits give low values 1.01 | locus YDR388W, hits give low values 0.978 | locus YDR392W, strain spt3, hits give low values 1.03 | locus YDR502C, strain sam2, hits give low values 0.996 | locus YEL003W, strain gim4, hits give low values 1.02 | locus YEL037C, strain rad23, hits give low values 1.02 | locus YEL061C, strain CIN8 (second series), hits give low values 1.04 | locus YER015W, strain faa2, hits give low values 1.01 | locus YER016W, strain bim1, hits give low values 1.03 | locus YER110C, hits give low values 0.996 | locus YER111C, strain swi4, hits give low values 1.03 | locus YER155C, strain BEM2 (second series), hits give low values 1.03 | locus YER155C, strain BEM2, hits give low values 1.04 | locus YER167W, strain BCK2, hits give low values 1.04 | locus YFR010W, strain ubp6, hits give low values 1.02 | locus YGL078C, strain dbp3, hits give low values 0.986 | locus YGL086W, strain mad1, hits give low values 0.996 | locus YGL167C, strain pmr1, hits give low values 1.02 | locus YGL173C, strain kem1, hits give low values 1.03 | locus YGL227W, strain vid30, hits give low values 1.04 | locus YGL240W, strain doc1, hits give low values 1.02 | locus YGL248W, strain PDE1, hits give low values 0.989 | locus YGL253W, strain hxk2, hits give low values 1.02 | locus YGR078C, strain PAC10, hits give low values 0.977 | locus YGR135W, strain pre9, hits give low values 0.945 | locus YGR229C, strain SMI1, hits give low values 0.968 | locus YGR252W, strain gcn5, hits give low values 1.06 | locus YHR013C, strain ard1, hits give low values 1.07 | locus YHR027C, strain rpn1, hits give low values 1.02 | locus YHR030C, strain SLT2, hits give low values 0.995 | locus YHR079C, strain IRE1 (second series), hits give low values 0.993 | locus YHR079C, strain IRE1, hits give low values 0.992 | locus YHR094C, strain hxt1, hits give low values 1 | locus YHR129C, strain ARP1, hits give low values 0.98 | locus YHR142W, strain chs7, hits give low values 1.05 | locus YHR200W, strain rpn10, hits give low values 1.01 | locus YIL066C, strain RNR3, hits give low values 1.03 | locus YIL073C, strain SPO22, hits give low values 0.964 | locus YIL125W, strain kgd1, hits give low values 1.01 | locus YIR030C, strain dcg1, hits give low values 1 | locus YJL092W, strain hpr5, hits give low values 1.03 | locus YJL095W, strain BCK1 (second series), hits give low values 1.02 | locus YJL095W, strain BCK1, hits give low values 0.88 and 0.999 | locus YJL115W, strain asf1, hits give low values 1.04 | locus YJL129C, strain trk1, hits give low values 1.09 | locus YJL134W, strain LCB3, hits give low values 1.01 | locus YJL154C, strain vps35, hits give low values 1.03 | locus YJL164C, strain tpk1, hits give low values 1.03 | locus YJL166W, strain qcr8, hits give low values 1.02 | locus YJL168C, strain set2, hits give low values 0.983 | locus YJL187C, strain SWE1 (second series), hits give low values 0.922
